# System: PXR homodimer (NR concentration 270 nM)
# Assay: PBM binding z-score (relative to random genomic background probes); higher = stronger binding; sequences stand for … in GC…GCGATTGACAGCGTAGAATGAAGG
# Procedure, shortened: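 Each nuclear receptor dimer, without ligand, was incubated for 1 h on custom Agilent 4×180K protein-binding microarrays. Binding was detected with antibodies against each partner (one per run), and scanned fluorescence was regression-normalized. The binding z-scores are referenced to random human genomic background probes.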
row,Sequence,PBM binding z-score
1,GCGACTGGGGCAAAGCGGGTTACCATAAGGTTGG,-0.451
2,AGAATGAGGTTATACGTAGATCAGGAAAGAAAGT,0.488
3,ATATGTAGGTTAGCTGGGGCCATTCAGACTAGGC,0.538
4,TCTAGCAGGCCAGAGGGTCAATCAAGAGGTACGG,-0.442
5,ACTTACGGGTCAACGAGGTGATAGCACGCGTATA,0.307
6,CCTACTGGGCCACGAAAGGTCATTGTTTCAGTGA,2.06
7,ATACCAAGGTGATCGTCAGGTCGTTGATACTAAC,0.399
8,CCGCCTAGGTCAGGGCCAGTATAGGAGGAACGTT,-0.663
9,ATCTCTAGGTAACGTTCAGTGAAAGATCGATAGA,0.0107
10,CATACAGGGTCAGGTAGGCCAGAGTAGGGACGGC,0.241
11,CATACAGGGTCAGCTAGGCCAGAGTAGGGACGGC,-0.17
12,ATAACGAGGGCAATGAGTTGATAGCACGGGTGGC,5.03
13,CTTACAGGGTCAGCTAGGCCAGAGTAGGGACGGC,-0.368
14,TCTTGTAGATCAACAGGAGGTTACGAAAGATCGA,0.0297
15,CCGCCTGGGGCAGAAAGGTTACCATACCATCCGG,-0.276
16,ATGGAAAGGTCGACGAGGTGAGTATACACCGTTT,0.609
17,TCTTGTAGATCAATAGAGGTTACGAAAGTGCGCT,0.389
18,TCTATTAGTTGAAGGGCAACTGACGAGTCCGTTT,0.479

# From the supplement of paper PMC6555819
